Source: PubChem (National Center for Advancing Translational Sciences (NCATS))
Compounds with a hit are over-represented: about 1.2% of the library has one in this group of screens.
BRCA1 expr act: increases BRCA1 expression | MCF7-BRCA1-FFLuc reporter, luminescence, 48 h; response scale: scaled: vehicle 0%, 10 µM genistein 100% | Potency, µM (highest dose often 46.1 µM), for the others: at the highest dose activation, actives largely listed as activators | 380,000 tested, 1.1% active; note: nearly all actives have a fitted effect of over 80% in size
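Compounds are tested at multiple concentrations on MCF7 BRCA1-luciferase reporter cells seeded at 2000 per well; after 48 h, a single luminescence end-point is taken and curves fitted to the normalized data.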
RGS12 GoLoco inh: blocks human Gai1 binding to RGS12 GoLoco peptide, red readout; 230,000 tested, 0.44% active; Potency, µM (highest dose often 61.6 µM), without a hit: top-dose activity, negative = inhibition, actives largely listed as inhibitors; Gai1:RGS12 GoLoco peptide FP, rhodamine, 10 min; active = well fitted inhibition curve with a large enough effect, not every such curve was filed as active; inactive = no such curve, though single readings can be large or run the other way; note: % is set by controls: 0 for no effect and ±100 for the full control effect; nearly all actives have a fitted effect of over 30% in size
Target sequence (P63096 whole entry, looked up): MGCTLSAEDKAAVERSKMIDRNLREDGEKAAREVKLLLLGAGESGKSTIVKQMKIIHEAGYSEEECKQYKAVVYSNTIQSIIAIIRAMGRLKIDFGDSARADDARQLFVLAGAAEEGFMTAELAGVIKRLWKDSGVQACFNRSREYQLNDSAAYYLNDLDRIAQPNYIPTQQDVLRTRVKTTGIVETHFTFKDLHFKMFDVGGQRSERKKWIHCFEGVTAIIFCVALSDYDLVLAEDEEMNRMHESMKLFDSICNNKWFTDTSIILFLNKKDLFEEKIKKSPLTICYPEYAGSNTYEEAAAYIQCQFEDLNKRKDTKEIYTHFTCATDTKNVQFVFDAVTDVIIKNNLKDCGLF
ERG-DNA inh: inhibitors of human ERG Ets domain-DNA interaction | fluorescence polarization, His-ERG Ets domain / labelled DNA | Potency, µM (top dose mostly 76.9 µM), inactives show at the highest dose FP activity, negative = inhibition, usual class: inhibitors | 370,000 tested, 0.028% active | AID 624246; active = well fitted inhibition curve with a large enough effect in the polarisation, with a control signal flat; inconclusive = small, poorly fitted or top-dose-only effect, or effect the other way, or a change in a side signal; inactive = no such curve, though single readings can be large or run the other way; the % refers to the polarisation;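 note: polarization taken with two DNA probes labelled with fluorescein and Texas red; % of control where 0% means no effect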
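His-tagged ERG Ets domain (1 uM in the protein solution; 300mM KCl, 50mM Tris-HCl, 1mM EDTA, 1mM DTT, pH 7.5) received compound, then a probe mix of 5 nM fluorescein-DNA and 100nM Texas-615-DNA. Fluorescence polarization was read for both dyes.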
Anesthetic bind: binds horse apoferritin like a general anesthetic. 350,000 tested, 0.074% active. Potency, µM (highest dose often 77.5 µM), for the others: at the highest dose activity change, negative = displacement, most hits filed as inhibitors. apoferritin/1-aminoanthracene competitive binding, fluorescence. P02791. AID 485281; note: % is set by controls: 0 for no effect and ±100 for the full control effect; nearly all actives have a fitted effect of over 20% in size
Target sequence (P02791 2-175 limits assumed): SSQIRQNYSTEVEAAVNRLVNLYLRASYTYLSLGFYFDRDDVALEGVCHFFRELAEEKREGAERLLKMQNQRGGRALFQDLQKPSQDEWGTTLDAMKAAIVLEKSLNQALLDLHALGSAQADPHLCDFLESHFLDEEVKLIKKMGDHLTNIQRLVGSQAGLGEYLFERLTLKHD
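Horse-spleen apoferritin (10 uM) was mixed with 50% saturated 1-aminoanthracene in PBS, exposed to compounds for 10 min at room temperature, and read for fluorescence (ex 380 nm, em 535 nm). Competitive displacement was fitted with a four-parameter Hill equation.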
Active calls of the source: *; ? = inconclusive; / = no result given; [ ] = another dose, or the depositor's remark. Unless noted, calls come from the whole dose curve; as a rule, active = well fitted curve in the direction sought with a large enough effect; inconclusive = small, poorly fitted or top-dose-only effect, or another doubt; inactive = no such curve, though single readings can be large; an effect the other way counts as inactive or inconclusive. Potency is the fitted concentration of half-maximal effect.

SMILES	BRCA1 expr act	RGS12 GoLoco inh	ERG-DNA inh	Anesthetic bind
O=C(NCCOCCO)C(=O)Nc1c2c(nn1-c1ccc(F)cc1)CSC2	/	/	3.0%	-10.6%
O=C(N/N=C/c1c(F)cccc1Cl)c1cc(C2CC2)[nH]n1	11.2µM*	/	-5.0%	0.0%
CCCN1CCC(=O)N(C(CSc2ccc(Br)cc2)CC(C)C)CC1 (stereo not given)	/	/	/	-6.3%
O=C(NC1CCC1)C1CCC(=O)N(Cc2cccc(F)c2)C1 (stereo not given)	-0.4%	/	11.4%	-4.5%
CC(C)Cc1nnc(NC(=O)C23CC4CC(CC(C4)C2)C3)s1	5.6%	/	-4.7%	-14.7%
O=C(NCCCCCCNC(=O)ON=C1CCCCC1)ON=C1CCCCC1	/	-2.2%	/	2.4%
N=C1[C@@H](O)[C@]2(I)c3ccccc3N3C(=N)[C@H](O)[C@@H]4c5ccccc5N1[C@@H]4[C@@H]32	/	2.24µM*	/	/
Cc1c(C)c2c(c(C)c1O)CCC(C)(COc1ccc(Cc3sc(=O)[nH]c3O)cc1)O2 (stereo not given)	/	1.1%	/	-14.0%
C=CCN(C(=O)C1=NN(C2CCS(=O)(=O)C2)C(=O)CC1)c1nc(-c2ccc([N+](=O)[O-])cc2)cs1 (stereo not given)	5.01µM*	10.2%	-10.2%	-19.1%
COc1ccc(CN(Cc2ccccc2)C(=O)c2ccno2)cc1COc1ccc(NC(C)=O)cc1	20.9%	/	/	/
COc1cccc2c1C(=O)c1c(O)c3c(c(O)c1C2=O)C[C@](O)(C(C)=O)C[C@H]3O[C@@H]1C[C@@H](N)[C@@H](O)[C@@H](C)O1	-59.3%	/	?	/
Cc1ccc(CNc2nc3ccccc3n2C)o1	3.98µM*	/	9.5%	-7.1%
COc1ccccc1N/N=C1\COC(C)(C)CC1=O	2.4%	3.7%	-16.7%	0.4%
CCOc1ccc(N=Nc2c(N)[nH][nH]c2=O)cc1	5.01µM*	-17.6%	-1.9%	5.2%
COC(=O)Nc1ccc(OCc2ccccc2)cc1	12.6µM*	10.1%	0.3%	-6.3%
Oc1ccc(N=Cc2ccc(O)c(O)c2)cc1	-69.8%	15.8µM*	-11.7%	-6.1%
COc1ccc(CNC(=O)c2ccc(C(C)(C)C)cc2)cc1	3.55µM*	-8.1%	-3.1%	?
O=C(OCC1OC(OC(=O)c2cc(O)c(O)c(OC(=O)c3cc(O)c(O)c(O)c3)c2)[C@@H](OC(=O)c2cc(O)c(O)c(OC(=O)c3cc(O)c(O)c(O)c3)c2)C(OC(=O)c2cc(O)c(O)c(OC(=O)c3cc(O)c(O)c(O)c3)c2)C1OC(=O)c1cc(O)c(O)c(OC(=O)c2cc(O)c(O)c(O)c2)c1)c1cc(O)c(O)c(OC(=O)c2cc(O)c(O)c(O)c2)c1 (stereo not given in full)	/	-14.2%	/	-16.5%
C/C(=N\NC(=O)c1ccccc1)c1ccccc1Br	11.2µM*	-5.4%	-3.3%	4.0%
COC(=O)c1ccc(C(=O)Nc2ccc(C(C)C)cc2N)cc1	11.2µM*	8.1%	9.3%	-7.9%
Cc1cc2ccccc2n1CCNC(=O)c1ccc(Br)cc1	43.2%	/	-4.2%	-13.6%
COc1ccc(-c2noc(-c3csc([C@@H]4C[C@H](O)[C@@H](CO)O4)n3)n2)cc1OC	14.1µM*	/	/	/
Cc1nc(-c2cccc(NC(=O)c3ccc(Br)o3)c2)cs1	47.4%	/	3.8%	-15.4%
Cc1ccsc1C(=O)NCCc1c[nH]c2ccccc12	12.6µM*	/	8.5%	-12.3%
C/C(=N\NC(=O)c1ccccc1)c1ccc(N2CCCCC2)cc1	11.2µM*	-9.7%	-4.8%	-6.1%
SMILES	BRCA1 expr act	RGS12 GoLoco inh	ERG-DNA inh	Anesthetic bind
O=C(COC(=O)c1ccccc1)NC12CC3CC(CC(C3)C1)C2	-4.0%	/	8.6%	/
C=CCn1c(NCc2ccccc2O)nc2ccccc21	86.7%	/	-12.6%	-21.8%
CCOC(=O)c1nnc2cc(-c3ccc(Br)cc3)nn2c1C	26.7%	9.9%	-5.4%	5.5%
Cc1ccc(/C=N/N2CCN(c3ccccn3)CC2)cc1	?	-5.4%	-0.5%	-6.0%
Cc1cc(I)ccc1Nc1c(C(=O)NOCC2CC2)cc(F)c(F)c1F	/	/	/	-13.4%
O=C(CSc1ccccc1)Nc1ccc(N2CCOCC2)c(F)c1	7.94µM*	/	7.7%	-6.5%
Cc1ccc(NC(=O)/C(C#N)=C(\N)C(Cl)(Cl)Cl)nc1	?	3.55µM*	?	-10.8%
CCCC(=O)C1=C(O)C(C(=O)OC)C(C)(C)CC1=Nc1ccc(N)cc1 (stereo not given)	-15.7%	6.1%	6.5%	-14.9%
O=C(COc1ccccc1C(=O)Nc1cccnc1)Nc1ccc(Br)cc1	-17.1%	/	/	/
